The source of these data is PubChem BioAssay AID504832 (National Center for Advancing Translational Sciences (NCATS), 2011).

The structures appear in SMILES notation. Among all 310,000 compounds or so, about 18,000 (5.8%) were called active. A call without a number means that no potency is given here. Not shown: some 22% with an inconclusive outcome. For the sample, actives were picked, then their nearest neighbours and some compounds at random. A number with no mark means an inactive call. Calls come from the whole dose curve; as a rule, active = well fitted inhibition curve with a large enough effect; inconclusive = small, poorly fitted or top-dose-only effect, or another doubt; inactive = no such curve, though single readings can be large or run the other way.
Potency is the fitted concentration of half-maximal effect.

The experiment is described as follows: Primary qHTS for delayed death inhibitors of the malarial parasite plastid, 48 hour incubation. As to conditions: P. falciparum luciferase growth in erythrocytes; series mostly up to 28.7 µM. An outline of the steps: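 Cell-based growth assay: transgenic P. falciparum expressing firefly luciferase, cultured in red cells within RPMI 1640 containing 0.5% w/v Albumax, 24 mM bicarbonate and gentamycin. A drop in luciferase activity indicates inhibition.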
(In general: In qHTS, concentration-response curves come from the screen itself.)
Regarding `Cn1cc(C(=O)NCc2ccccc2F)cn1`, the Potency entry was “inactive”. As for `Cc1cccc(C)c1NC(=O)CSc1nnc(-c2ccccc2)n1Cc1ccc2c(c1)OCO2`, the Potency entry was “inactive”. On the same count and under the same terms, with `CCOc1ccc(CCNC(=O)CCc2nnc3ccc(N4CCCC4)nn23)cc1OCC` the entry was “inactive”. Still for that read-out and setting: with `CCCCN1C(=O)C(C)=C(C)C1OCCc1ccc(OC)c(OC)c1` (stereo unspecified) the entry was “inactive”; with `Cc1ccc(N2C(=O)C3N=NN(CC(=O)N4N=C(c5cccc6ccccc56)CC4c4ccccc4)C3C2=O)cc1` (stereo unspecified), 13.1 µM (active); with `O=C(NCC1CCCO1)c1ccc2ccccc2n1` (stereo unspecified), “inactive”. Still for that read-out and setting: with `COc1cccc(NC(=O)CSc2nnc(Cc3ccc(OC)c(OC)c3)o2)c1` the entry was “inactive”; with `COc1ccc(-c2csc(NC(=O)CCCc3cccs3)n2)cc1`, “inactive”; with `CN(NS(=O)(=O)c1cccs1)c1ncc(C(F)(F)F)cc1Cl`, “inactive”. As for `COc1cccc(-c2cc(C(=O)N3CCN(c4ccccc4OC)CC3)no2)c1`, the Potency entry was “inactive”.

Take `COc1ccc(S(=O)(=O)NCCOc2ccccc2)cc1F`: the Potency result is “inactive”. On the same count and under the same terms, with `COc1ccc(NC(=O)CN(C)C(=O)c2ccc(COc3ccccc3)o2)cc1` the entry was “inactive”; with `CCN(C(=O)CSc1ncnc2sccc12)c1c(N)n(Cc2ccccc2)c(=O)[nH]c1=O`, “inactive”.

Turning to `COc1ccc(C(=O)OCC(=O)c2ccc(Cl)s2)c(OC)c1OC`, the Potency result was “inactive”. The same measure, in the same setting: for `CSCc1cc(N(C)C)nc(SCc2ccc(Cl)cc2Cl)n1` the value was 13.1 µM (active); for `Cn1c(CCN2CCCCCC2)nc2cc(NC(=O)Nc3ccccc3)ccc21`, 3.29 µM (active); for `CCOc1cccc2cc(C(=O)OCC(=O)Nc3c(C)cccc3CC)c(=O)oc12`, “inactive”.

Consider `C/C(=N\NC(=S)NC(C)C)c1ccc(C(C)(C)C)cc1`, for which the Potency entry was “inactive”.

In the case of `CCCCN(C(=O)c1ccc(S(=O)(=O)N2CCOCC2)cc1)C1CCS(=O)(=O)C1` (stereo unspecified), the Potency result was “inactive”. For `O=C(Cn1nc(C(=O)O)c2ccccc2c1=O)Nc1ccc(F)cc1`, the Potency entry is “inactive”.

For the molecule `O=C(N/N=C/c1cccc(OCc2ccccc2)c1)c1ccc(Br)o1`, the Potency was 9.28 µM (active). Still for that read-out and setting: for `NS(=O)(=O)c1ccc(CCNC(=O)CCCn2c(SCC(=O)N3CCCC3)nc3ccsc3c2=O)cc1` the value was “inactive”; for `COc1ccc(C2CC(c3cccs3)=NN2C(=O)CSc2nnc(N)s2)cc1OC` (stereo unspecified), “inactive”.

For the molecule `CC1=NN(Cc2ccccc2)C(=O)/C1=C/c1ccc(N(C)C)cc1`, the Potency result is “inactive”. Consider `COc1cc(OC)cc(C(=O)Nc2nnc(SCC(=O)NCC3CCCO3)s2)c1` (stereo unspecified), for which the Potency result is “inactive”.

In the case of `CN(Cc1ccccc1)C(=O)c1ccc(NC2=NC3CS(=O)(=O)CC3S2)cc1` (stereo unspecified), the Potency entry was “inactive”. The same measure, in the same setting: with `CC(=O)N1CCC(C(=O)OCc2ccc(Cl)cc2)(c2ccccc2)CC1` the entry was “inactive”; with `CCc1ccccc1N(CC(=O)NCC1CCCO1)C(=O)CCC(=O)Nc1nccs1` (stereo unspecified), “inactive”; with `Cc1ccc(-n2ncc(C(=O)NC3CC3)c2C2CCN(C(=O)OC(C)(C)C)CC2)c(C)c1`, 10.4 µM (active).

Regarding `Cc1nnc2n1N=C(c1ccccc1)CS2`, the activity change, negative = inhibition was 1.87% [at 0.00184 µM].

For `COCCN1C(=O)N[C@@H](c2ccccc2)C(C(=O)OC)=C1C`, the Potency entry is “inactive”. Same read-out and setting: for `COc1ccc(N2CCN(S(=O)(=O)c3ccc4c(c3)NC(=O)C(C)C(=O)N4)CC2)cc1` (stereo unspecified) the value was “inactive”; for `CC(CC(=O)N1CCN(S(=O)(=O)c2ccccc2)CC1)n1cncn1` (stereo unspecified), “inactive”. Still for that read-out and setting: with `COc1ccccc1CNC(=O)C1CCN(C(=O)[C@@H]2Cc3ccccc3CN2)CC1` the entry was “inactive”. On the same count and under the same terms, for `Clc1ccc2c(c1)C1=C(C(c3ccncc3)O2)C(c2ccc(Br)cc2)n2ncnc2N1` (stereo unspecified) the value was 13.1 µM (active); for `COC(=O)c1c(NC(=O)COc2ccc(Cl)cc2Cl)sc2c1CC(C)(C)NC2(C)C`, 8.28 µM (active); for `O=C(NCc1ccco1)c1cccn2c(=O)c3c4c(sc3nc12)CCCC4`, “inactive”. Consider `COc1ccc(CCNCc2c(-c3ccccc3)n(C)c3ccccc23)cc1`, for which the Potency was 11.7 µM (active). Same read-out and setting: with `CN(C)CCNc1ccc(-c2n[nH]c(=O)c3ccccc23)cc1[N+](=O)[O-]` the entry was “inactive”; with `O=C(CC1Nc2ccccc2NC1=O)Nc1ccccc1` (stereo unspecified), 11.7 µM (active); with `Cc1nn(C(C)C(=O)NCCC2=CCCCC2)c(=O)c2nn(-c3ccccc3)c(C)c12` (stereo unspecified), “inactive”. On the same count and under the same terms, with `CN1CCN(/N=C/c2c[nH]c3ccccc23)CC1` the entry was “inactive”; with `Cc1ccccc1N1CCN(CCCN2C(=O)C3CCCCN3C2=O)CC1` (stereo unspecified), “inactive”; with `c1ccc(Cc2cc[n+](Cc3ccccc3)cc2)cc1`, 1.17 µM (active). In the case of `Cc1cc(C)nc(-n2nc(C)cc2NC(=O)c2ccc(F)cc2F)n1`, the Potency is 10.4 µM (active).

Take `c1ccc2c(c1)CSc1sccc1C2=C1CCNCC1`: the Potency was 11.7 µM (active). Same read-out and setting: with `COC(=O)C1=CO[C@@H](O[C@@H]2O[C@H](CO)[C@@H](O)[C@H](O)[C@H]2O)C2C1C[C@H](O)[C@@H]2C` (stereo partly specified) the entry was “inactive”. On to `CC1C(=O)N2CCCc3cc(S(=O)(=O)NCc4ccc(F)cc4)cc1c32` (stereo unspecified), for which the Potency entry was “inactive”. Consider `COc1ccc(C2=NO[C@@H]3C(=O)N(Cc4ccccc4)C(=O)[C@H]23)cc1OC`, for which the Potency entry is “inactive”. Still for that read-out and setting: with `O=C(NCCc1ccco1)C(=O)NCCC1CCCCN1S(=O)(=O)c1ccccc1` (stereo unspecified) the entry was “inactive”.

`O=C1CN(C(=O)c2cc(F)cc(F)c2)c2ccccc2N1`: the Potency result was “inactive”. Still for that read-out and setting: with `Cc1ccc(C(=O)NCC(=O)O)cc1S(=O)(=O)N1CCCCC1` the entry was “inactive”; with `Cc1ccc(OCCOc2cccc(/C=N/NC(N)=O)c2)cc1`, “inactive”; with `OC(c1ccc(Cl)cc1)C(CN1CCOCC1)c1ccccc1` (stereo unspecified), 2.33 µM (active). As for `COc1ccccc1CNC(=O)CN1CCC(n2cnc3cc(F)ccc32)CC1`, the Potency was 10.4 µM (active).

Consider `Cc1cc(C)c2nc(-c3ccco3)cc(C(=O)O)c2c1`, for which the Potency result was “inactive”. Still for that read-out and setting: with `CCc1cc2c(=O)c(-c3ccc(F)cc3)c(C(F)(F)F)oc2cc1OCC(=O)O` the entry was “inactive”; with `COc1ccc(CNC(=O)CN(C(=O)c2csnn2)c2cnc3ccccc3c2)cc1`, “inactive”; with `Cc1ccc(S(=O)(=O)c2nnn3c2nc(N2CCN(c4ccccn4)CC2)c2ccccc23)cc1`, 1.47 µM (active). The same measure, in the same setting: for `Cc1ccc(Nc2nnc(SCc3ccccc3)s2)cc1` the value was “inactive”; for `Cc1c(CN2CCC(n3nccc3NC(=O)CCc3ccccc3)CC2)cnn1C`, “inactive”. Same read-out and setting: for `Cn1ccc(=Nc2ccc(NC(=O)c3ccc(N=c4ccn(C)c5ccc([N+](=O)[O-])cc45)cc3)cc2)cc1` the value was 0.233 µM (active); for `O=c1c2cc([N+](=O)[O-])ccc2nc2n1CCC2`, “inactive”; for `COc1ccccc1NC(=O)Nc1nnc(Cc2ccc(F)cc2)s1`, “inactive”.

In the case of `O=C(NCC(=O)N1CCN(c2ccccc2F)CC1)c1cccs1`, the Potency result was “inactive”. For `O=C(COc1coc(CN2CCN(c3ccccc3)CC2)cc1=O)Nc1ccccc1F`, the Potency entry was “inactive”. Consider `CCc1cccc(CC)c1NC(=S)Nc1ccc2cn[nH]c2c1`, for which the Potency result was “inactive”. On the same count and under the same terms, with `O=C(CNc1ccccc1N1CCCC1=O)Nc1cc(Cl)ccc1-n1cncn1` the entry was “inactive”. For `Cc1ccc(S(=O)(=O)N2CCOCC2)cc1NC(=O)COC(=O)c1cnccn1`, the Potency result was “inactive”. The same measure, in the same setting: for `COc1ccc(C(=O)NCC(=O)N/N=C/c2cccnc2)cc1` the value was “inactive”; for `Cc1ccc(CNC(=O)CSc2nnc3c(n2)[nH]c2ccc(F)cc23)cc1`, “inactive”; for `O=C(CCS(=O)(=O)c1ccccc1)NC1CCCC1`, “inactive”. The same measure, in the same setting: with `CCCCCCC(=O)Nc1nc(C)c(-c2csc(Nc3cc(Cl)ccc3OC)n2)s1` the figure was 4.65 µM (active); with `O=C(Nc1ccc(F)cc1)C(=O)c1cn(CC(=O)N2CCOCC2)c2ccccc12`, “inactive”; with `O=C(COC(=O)Cc1ccc(F)cc1)Nc1cc(S(=O)(=O)N2CCOCC2)ccc1N1CCCC1`, “inactive”. Still for that read-out and setting: with `O=C(NCc1ccccc1Cl)C1CCN(c2ncnc3c2nc2n3CCCCC2)CC1` the entry was “inactive”. On to `CCOCc1nnc(NC(=O)CCS(=O)(=O)Cc2ccccc2)s1`, for which the Potency result is “inactive”.

In the case of `O=C(c1ccccc1)c1ccc(OCC(O)CN2CCCC2)cc1` (stereo unspecified), the Potency entry is “inactive”.

As for `Clc1ccc2nc3c(c(-c4ccccc4)c2c1)CNCC3`, the Potency is 13.1 µM (active). Same read-out and setting: for `O=C(NCC1CCCO1)c1cc(-c2ccccc2)nc2ccccc12` (stereo unspecified) the value was “inactive”.

Turning to `CN(Cc1c(F)cccc1Cl)C(=O)CNC(=O)c1ccc2c(c1)OCO2`, the Potency result is “inactive”. On the same count and under the same terms, for `C[n+]1ccc(C(=O)NCc2ccccc2)cc1` the value was “inactive”. Still for that read-out and setting: for `Nc1c(N(CCCO)C(=O)C2CCCC2)c(=O)[nH]c(=O)n1Cc1ccccc1` the value was “inactive”; for `O=C(NNC(=O)c1ccco1)Nc1ccccc1`, “inactive”. Turning to `CC(CCN1CCN=C1N(C)C)c1ccccc1` (stereo unspecified), the Potency entry was “inactive”.

Turning to `Cc1csc(NC(=O)C2=COCCO2)n1`, the Potency result is “inactive”. On the same count and under the same terms, with `COc1ccc(OC)c(NC(=O)Cc2cccs2)c1` the entry was “inactive”; with `CCOc1cc(/C=N/Nc2cc(C)nc3ccc(C)cc23)ccc1O`, “inactive”. The same measure, in the same setting: with `CN1C(=O)C2(OCCCO2)c2cc(Cl)ccc21` the entry was “inactive”. On the same count and under the same terms, for `C=CCNc1nc(N)c([N+](=O)[O-])c(NC2CCCCC2)n1` the value was 14.7 µM (active); for `CC(C)(C)C(=O)CSc1ccc(S(=O)(=O)N2CCCC2)cn1`, “inactive”.

With `COc1cccc(C(=O)NNS(=O)(=O)c2ccc(F)cc2)c1`, the Potency result was “inactive”.

With `C/C(=N\NC(N)=S)c1cccnc1`, the Potency entry was “inactive”.

In the case of `CC1CCCCC1NC(=O)NC(=O)COC(=O)C1=NN(c2ccccc2)C(=O)CC1` (stereo unspecified), the Potency result is “inactive”.

For the molecule `Cn1c(SCC(=O)N2CCOCC2)nnc1-c1ccc2ncccc2c1`, the Potency entry was “inactive”. The same measure, in the same setting: for `C[N+](C)(C)CCNC(=O)c1cc[n+](Cc2ccccc2)c(/C=N/O)c1` the value was “inactive”; for `COc1ccc(NC(=O)CN2C(=O)COc3ccc(S(=O)(=O)N4CCOCC4)cc32)c(OC)c1`, “inactive”; for `S=C(Nc1cccc(Br)c1)N1CCn2cccc2C1c1cccnc1` (stereo unspecified), 11.7 µM (active). On to `O=C(CCCC(=O)N1CCN(c2cccc(Cl)c2)CC1)c1ccccc1`, for which the Potency entry is “inactive”. For the molecule `Cc1ccccc1N(C(=O)CNC(=O)c1cccs1)C(C(=O)NC1CCCC1)c1ccncc1` (stereo unspecified), the Potency result was “inactive”. On the same count and under the same terms, for `COc1ccc(-n2ncc3c2CC(C)(C)CC3NC(=O)CCc2c(C)nn(C)c2C)cc1` (stereo unspecified) the value was “inactive”; for `Clc1ccc(C[n+]2cc(-c3ccccc3)n3c2CCC3)cc1`, 1.04 µM (active); for `O=C(NC(=S)NC1CCS(=O)(=O)C1)c1cccc([N+](=O)[O-])c1` (stereo unspecified), “inactive”.

For the molecule `NS(=O)(=O)c1ccc(CCNC(=O)CNC(=O)Cc2ccccc2)cc1`, the Potency entry was “inactive”.

In the case of `Cc1ccc(-c2csc(NC(=O)C3=COCCO3)n2)cc1C`, the Potency was 10.4 µM (active). On the same count and under the same terms, with `C/C(=N\NC(=O)c1ccccc1F)c1ccccn1` the entry was “inactive”.
